# Data taken from the supplement of paper PMC6555819.
# Assays:
# Assay in all cases: PBM binding z-score (relative to random genomic background probes); higher = stronger binding; sequences stand for … in GC…GCGATTGACAGCGTAGAATGAAGG
# [1] = test system: FXR:RXRa (NR concentration 270 nM, RXRa partner concentration 90 nM)
# Outline: (§1)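 Ligand-free nuclear receptor dimers were bound for 1 h to custom Agilent 4×180K protein-binding microarrays. Detection used antibodies against each partner (one per run). Binding z-scores rest on regression-normalized fluorescence, with random background probes as the reference.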
# [2] = test system: LXRa:RXRa (NR concentration 270 nM, RXRa partner concentration 90 nM)
# Outline: as §1
# [3] = test system: LXRa homodimer (NR concentration 270 nM)
# Outline: as §1
# [4] = test system: LXRb:RXRa (NR concentration 270 nM, RXRa partner concentration 90 nM)
# Outline: as §1
# [5] = test system: LXRb homodimer (NR concentration 270 nM)
# Outline: as §1
# [6] = test system: PPARa:RXRa (NR concentration 270 nM, RXRa partner concentration 90 nM)
# Outline: as §1
# [7] = test system: PPARg:RXRa (NR concentration 180 nM, RXRa partner concentration 90 nM)
# Outline: as §1
# [8] = test system: PPARg:RXRa 270nM:90nM, anti-RXR (NR concentration 270 nM, RXRa partner concentration 90 nM)
# Outline: as §1
# [9] = test system: PPARg:RXRa 30nM:10nM, anti-RXR (NR concentration 30 nM, RXRa partner concentration 10 nM)
# Outline: as §1
# [10] = test system: PPARg:RXRa 90nM:30nM, anti-RXR (NR concentration 90 nM, RXRa partner concentration 30 nM)
# Outline: as §1
Sequence,PBM binding z-score [1],PBM binding z-score [2],PBM binding z-score [3],PBM binding z-score [4],PBM binding z-score [5],PBM binding z-score [6],PBM binding z-score [7],PBM binding z-score [8],PBM binding z-score [9],PBM binding z-score [10]
CGAACGAGGGCATGAGGTGATAGCAAATGCCGAT,0.82,0.474,-0.458,0.317,-0.998,2.05,2.27,2.23,0.483,1.49
AACTCTAGGTAAAAGTTCAGTGAATCCCGAGGAT,1.13,1.42,1.21,0.973,0.00492,4.2,7.44,7.64,6.5,8.32
CGTCAAAGTTCAAGGTAACGTACCAGAAAGCAGC,6.54,5.59,3.17,3.47,1.03,4.79,4.38,5.05,1.94,4.24
GGAACGAGGGCTTTCGAGTTGATAGCATGGCGAT,-0.242,-0.418,-0.465,-0.655,-0.894,-0.173,0.0484,-0.127,-0.533,-0.499
CCTACTTGGCCAAGGTCATTGATCAGTCAAAGCA,3.65,4.26,1.93,3.87,1.21,4,1.27,2.15,0.389,1.41
AAAACAGGGTCACTAGGCCAGAGTAGGTACGAAT,6.63,4.02,-0.0117,4,0.509,6.07,8.29,7.23,4.36,6.34
CAAACTAGGTCACCGGAAGGTAAAAGTCCGCATG,4.56,3.72,0.573,2.66,0.507,5.39,9.08,7.23,5.39,7.11
ACTCGGAGGACAAAGGTCAGAGATACGCCAGTGA,4.21,4.08,1.83,3.54,0.52,4.69,7.66,6.85,6.73,7.24
ATCGAAAGGTTGTGAGGTGAGTATACAGAAAGGC,0.714,0.605,-0.189,0.771,0.139,1.68,0.892,0.732,0.508,0.523
TCTCGGAGGACACGAAAGGTCAGAGCTCGACATC,3.13,3.71,3.02,2.84,-0.0794,3.45,1.37,2.8,2.54,2.41
CCGACTGGGGCAGCAAGGTTACCATACCATCCGG,-0.0165,-0.101,-0.322,-0.094,-0.744,0.883,0.917,0.659,-0.509,0.147
CATACAGGGTCAGATAGGCCAGAGTAGGGACGGC,4.34,3.14,0.146,2.31,0.65,4.26,3.15,2.6,0.58,1.71
TCTCGGAGGACACGAAGGTCAGACCTTTCCAGAG,1.6,1.26,0.373,1.41,-0.66,2.19,0.782,1.53,2.38,2.04
TCTCGGATGACACGAAGGTCAGAGCTTTCCAGAG,2.3,1.55,0.495,1.4,-0.796,2.24,0.758,2.21,2.77,2.56
TTGCCTAGGTCAGATCGGGCCAGTATACGCTATA,2.67,1.04,-0.621,0.692,-0.831,1.51,0.532,0.852,-0.179,0.0126
ATTTCTAGGTAACAAGTTCAGTGAAAGAGAGGAC,1.38,1.39,1.04,1.18,1.41,2.76,3.06,3.44,1.82,3.09
TCGAGTCGGTTAGTCGGGGCATTCAGCCAACATA,-0.133,-0.389,-0.468,0.0657,-0.884,0.295,-0.72,0.168,0.645,0.378
CGAACTAGGTTAAGGACAGTGAATCTCCGCACGC,0.447,0.377,-0.213,-0.172,-0.661,2.14,2.85,2.74,0.975,2.08
CCGACTGGGGCTAAGGTTACCATACTCAGTACGA,0.144,0.0677,-0.428,0.815,-0.943,2.71,5.47,5.55,4.41,5.78
ATCTCTAGGTAAAAGTTCAGAGAATCCCGAGGAT,1.14,1.55,1.43,1.03,0.872,4.35,8.44,7.88,7.79,9.43
GCGACTGGGGCAACGCAGGTTACCATAAGGTTGG,0.326,0.211,-0.468,0.14,-0.947,1.52,1.61,1.27,-0.287,0.414
AGAATGAGGTTATACGTATATCAGGGAAGAAAGT,2.23,2.1,0.245,2.04,0.468,3.47,2.58,2.29,1.04,1.85
ATCTCTAGGTAAAGTTCAGTGATAGATCGATAGA,1.49,1.95,1.88,1.14,1.34,2.39,3.59,4.16,2.3,3.88
CCAGACAGGTGAAAGGTAGCTCAGTCTGGTACGC,0.0731,-0.0262,-0.504,0.0215,-1.1,2.23,3.22,4.68,2.78,4.9

Sequence,PBM binding z-score [1],PBM binding z-score [2],PBM binding z-score [3],PBM binding z-score [4],PBM binding z-score [5],PBM binding z-score [6],PBM binding z-score [7],PBM binding z-score [8],PBM binding z-score [9],PBM binding z-score [10]
CCTACTGGGCCAAAGGTCATGGATTCCAATGCTC,5.14,5.37,2.61,5.06,0.296,6.56,12,9.45,10.3,10.5
ATATGTAGGTTAAGGGTCATTCAGGTTGGTTCGC,5.11,5.05,3.62,4.41,1.4,6.68,11.5,9.78,10.3,11.1
GCTCGGAGGACAACGTCAGAGCTTTGTCCGTAGA,-0.816,-1.18,-1,-1.15,-1.11,-0.78,-0.651,-1.1,-1.29,-1.22
TGAATGAGGTTAAAGCTCAGGGAACGTGGCGTCG,2.94,1.92,-0.466,0.894,-0.222,3.6,2.86,4,2.09,3.82
CTCTAAAGGTCGTGCTCAGGTGAGTATACCAAAC,5.37,4.54,0.529,3.65,0.548,5.2,3.27,4.11,0.925,2.64
CGTCAAAGTTCAAGGTAACGTTACAGAAAGCAGC,6.48,5.5,3.04,3.64,1.12,4.78,4.55,5.04,2.28,4.37
AGAACGAGGGCACGATGAGTTGATAGCAGAGTAG,0.874,0.721,-0.147,0.286,-0.796,2.29,2.6,2.02,0.778,1.51
CGTCCAAGGTCAAAGGTGAGTGAAGAGATGACGG,7.3,5.66,0.771,4.65,1.11,6.66,8.58,7.77,5.88,7.38
TATACAGGGTCAAAGGCCAGAATACGAATGTCGA,6.57,5.89,2.16,4.62,2.29,5.89,7.8,7.19,5.21,7.33
CGTCCAAGGTAAGCAGGTCAGTGAAAGCGACGTG,0.187,-0.0922,-0.204,0.018,-1.12,1.25,0.208,0.427,-0.743,-0.154
CCTAGTTGGTCAGGAGGTCACACCCCGGATATGA,3.53,3.05,2.07,3.15,0.855,3.98,2.86,3.57,1.05,3.09
TAGCGTAGGTCATGGGCCAGTATACCACGCGAAC,4.78,3.98,0.0742,2.68,-0.458,4.58,3.92,4.08,1.41,2.88
CAAACTAGCTCAAGGTCAAAGTCGGTTTGTGCCA,4.51,5.18,5.93,4.13,1.45,4.17,1.21,2.95,0.947,2.05
ACAGACAGGTGATGAAGGTAGCTCAGGCTATCAT,-0.0912,-0.299,-0.372,-0.485,-0.548,-0.377,0.539,-0.247,-0.307,0.0803
GATACAGGGTCAAGGGCAGAGTACGCGTATTGAT,6.94,4.74,0.422,4.1,0.257,5.92,6.21,5.97,2.9,4.69
CCTCGGAGGACCACAGGAGGTCAGAGCTGCCAGA,0.729,1.79,0.525,1.3,-0.715,1.97,0.00464,0.0668,-0.599,-0.575
ATATGTAGGTTAAGGGTCATCCAGGTTGGTTCGC,4.92,5.03,2.83,4.66,1.61,6.89,12.2,10.6,11.2,12.3
GCTTGTAGATCAAGGTGAAGAAAGACTAAGCTAA,-0.249,-0.317,-0.489,-0.225,-0.819,0.597,0.122,0.939,0.103,0.281
CCTACTGGGCCAAAAAGATCATTGATGCCGATAA,-0.2,-0.313,-0.155,-0.481,-0.601,0.11,0.525,0.504,-0.0196,0.372
CCGAGTAGGTTATGGGGCATTGAGGCAACGGTGA,0.345,0.579,-0.265,0.437,-0.0283,2.09,3.48,4.63,2.18,4.57
CCTAGCGGGCCAGGGTCACTCAAGCATTTCGCTT,2.02,1.7,-0.501,1.75,-1.09,3.22,0.585,1.45,-0.704,0.334
TCAATTAGTTGATTAGGGCAACCGAAACAGCGGA,0.579,0.188,-0.056,0.445,-0.277,0.882,0.217,1.6,3.41,2.45
TCATATAGGTAAAAGGAGAAAGTCGGTGTGGTAA,1.15,0.966,-0.0649,0.573,-0.239,2.06,2.92,4.79,4.87,5.01
AGAACGTGGGCAATGAGTTGATAGCACGGGTGGC,-0.669,-0.786,-0.475,-1.07,-0.973,-0.601,0.723,-0.543,-0.342,-0.679
